Screening data (PubChem)
S1P2 blocker: human S1P2 receptor antagonists, primary screen, cell-based. Sphingosine 1-phosphate receptor 2 (Homo sapiens), O95136. cell-based S1P2 antagonist assay, inhibition at 5 uM. inhibition, % at 5 µM. 0.21% of 97,000 active; in the data active = inhibition above about 45%;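 note: CRE beta-lactamase reporter cells expressing human S1P2 stimulated with S1P; 0% = agonist at EC80 alone and 100% = agonist plus reference antagonist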
PostGolgi yeast: phenotypic screen on post-Golgi transport, primary screen | post-Golgi transport phenotypic cell assay | 0.9% of 98,000 active | inhibition, % at 10 µM;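 note: yeast cells grown in 1536-well plates; yeast grown about 18 h at 30C before absorbance read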
S1P2 ag: S1P2 receptor agonists, primary screen, cell-based | activation, % at 4.5 µM | AID 729, 2007 | S1P2-expressing cell line, agonist reporter read-out | 0.46% of 97,000 active; in the data active = activation above about 16%;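 note: 0% = vehicle low control and 100% = maximal reference agonist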
GALR2 antag: GALR2 antagonists in receptor-expressing cells, primary screen; antagonist mode; inhibition, % at 4 µM; 0.39% of 140,000 active; Galanin receptor type 2 (Homo sapiens), O43603; in the data active = inhibition above about 27%;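 note: cells stimulated with galanin 1-16 at roughly its EC80; 0% = agonist challenge control and 100% = basal control without agonist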
Target sequence (O43603 whole entry, looked up): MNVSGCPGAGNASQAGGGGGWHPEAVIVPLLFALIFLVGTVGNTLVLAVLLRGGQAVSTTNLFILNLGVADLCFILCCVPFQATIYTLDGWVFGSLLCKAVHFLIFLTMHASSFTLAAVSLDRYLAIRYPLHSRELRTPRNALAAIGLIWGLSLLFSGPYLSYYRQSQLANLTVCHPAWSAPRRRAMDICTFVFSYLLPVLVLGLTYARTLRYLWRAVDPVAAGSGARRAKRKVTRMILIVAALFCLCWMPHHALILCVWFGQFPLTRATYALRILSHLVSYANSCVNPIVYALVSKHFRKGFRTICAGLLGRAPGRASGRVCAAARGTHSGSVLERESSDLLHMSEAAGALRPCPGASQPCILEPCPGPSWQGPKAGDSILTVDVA
PostGolgi ctrl: growth inhibition of yeast control strain, primary screen, counter-screen for post-Golgi transport modulator project | AID 738, 2007 | efflux-deficient yeast background strain, growth absorbance A615, 16 h | inhibition, % at 10 µM | 5% of 98,000 active
GALR2 agonist: GALR2 receptor agonists, primary screen, cell-based | Galanin receptor type 2 (Homo sapiens), O43603 | GALR2-expressing cells, agonist activation read-out | activation, % (concentration not given with the values) | 0.48% of 140,000 active; in the data active = activation above about 5%, passing the limit was not always enough;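 note: 0% = vehicle buffer wells and 100% = reference agonist at full effect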
* marks the source's active call; other numbers are inactive results; . = no result given; ! = a repeat was not active. The sample as a whole holds a higher share of hits than the screen did. Cut-off read from the data, not from the text of the source, unless noted: active = inhibition above about 30%; inactive = the rest.

SMILES | S1P2 blocker | PostGolgi yeast | S1P2 ag | GALR2 antag | PostGolgi ctrl | GALR2 agonist
NC(=O)c1ccc(C(F)(F)F)n(Cc2ccccc2Cl)c1=O | -16 | 2 | -4 | -12 | 44* | 0
CCn1c(C(=O)N2CCc3ccccc3C2)cc2oc3ccccc3c21 | -24 | -2 | -3 | -19 | 34* | -3
O=C(Nc1ccc(C(=O)N2CCCCC2)cc1)C1CCCCC1 | 10 | 14 | -5 | 1 | 1 | -2
S=c1[nH]nc(-c2ccco2)n1/N=C/c1cccc(Cl)c1Cl | . | . | . | -6 | . | -2
CCN(CC)CCn1nc(C)nc1-c1ccccc1O | 3 | 40* | -3 | -3 | -6 | -4
COc1ccc(N2CC(C(=O)Nc3nnc(SCc4ccccn4)s3)CC2=O)cc1 (configuration not stated) | . | . | . | -2 | . | -1
Cc1cc(C)c(S(=O)(=O)c2ccccc2C)c(Oc2ccccc2)n1 | -13 | 3 | -3 | 8 | 30* | 0
O=C(CCNC(=O)Cn1ccc2ccccc2c1=O)NCCc1ccccc1Cl | . | . | . | -1 | . | -4
COc1ccccc1OCC(=O)c1[nH]c(C)c(C(C)=O)c1C | 51* | 2 | -3 | -1 | 2 | -2
CC(C)(C)NC(=O)C(c1ccco1)N(C(=O)Cn1nnc(-c2ccc(F)cc2)n1)c1cccc(F)c1 (configuration not stated) | . | 2 | . | 14 | 36* | -1
O=S1(=O)C[C@H]2NC(=S)N(c3ccccc3)[C@H]2C1 | . | . | . | 6 | . | -1
CCc1ccc(OCc2nc(-c3ccccn3)no2)c(Br)c1 | -8 | 9 | -4 | -2 | 27 | -1
CCOc1ccc2c(c1)-c1c(ssc1=S)C(C)(C)N2 | -5 | 7 | 0 | 0 | 31* | -1
Cc1cc(N2CCN(c3ccccc3Cl)CC2)n2cc(-c3ccccc3)nc2n1 | -8 | 1 | -8 | 4 | 34* | 2
COc1cc(OC)c2nc(C)c3c(c2c1)N(c1ccc(O)cc1)CC3 | 5 | -3 | -4 | 11 | 0 | -3
COC(=O)[C@H](Cc1ccccc1)NC(=O)NCCC1=CCCCC1 | -10 | -5 | -5 | -9 | 8 | -2
O=C(CN1C(=O)S/C(=C\c2ccc(Cl)cc2)C1=O)NNC(=O)c1ccccc1O | . | . | . | 0 | . | 2
Cc1noc(C)c1COc1ccc(C(=O)OCC(=O)NC2CCCCC2C)cc1 (configuration not stated) | 8 | 2 | -7 | 11 | 4 | -1
CCOc1cc(/C=C2\C(=O)N(c3nc(-c4ccc(Br)cc4)cs3)N=C2c2ccccc2)ccc1O | 8 | 1 | -2 | -6 | 31* | 0
CC(=O)Nc1cccc(NC(=O)CSc2ncc(-c3ccc(Cl)cc3)n2Cc2ccco2)c1 | 10 | -4 | -14 | 3 | 37* | -1
Cc1[nH]nc2c1C1(CCC(c3ccccc3)CC1)C(C#N)=C(N)O2 (configuration not stated) | -9 | -7 | -5 | 12 | 31* | -2
Cc1ccc(C2C(C#N)=C(N)SC(N)=C2C#N)cc1 | 1 | -4 | -4 | 0 | 40* | 0
Cc1ccc(OCCN2CCN(CC(O)Cn3c4ccccc4c4ccccc43)CC2)cc1 (configuration not stated) | . | . | . | -17 | . | 3
N#Cc1ccc(-n2nccc2-c2cnc3n(c2=O)CCS3)cc1 | -17 | 1 | -3 | -8 | 2 | -3
CC(C)(C)c1ccc(C(=O)NCC(=O)OCC(=O)c2ccc3c(c2)-c2ccccc2C3)cc1 | . | . | . | -26 | . | 1
SMILES | S1P2 blocker | PostGolgi yeast | S1P2 ag | GALR2 antag | PostGolgi ctrl | GALR2 agonist
COc1cc(/C=C/C(=O)OCC(=O)N2CCN(C(=O)c3ccco3)CC2)ccc1O | . | . | . | -5 | . | -1
CCOc1cc(N2CCOCC2)c(OCC)cc1NC(C)C(=O)N1CCC(C)CC1 (configuration not stated) | . | . | . | -4 | . | 0
COc1ccc(S(=O)(=O)N2CC3C4C=CC(C4)C3C2)cc1 (configuration not stated) | 19 | -6 | -9 | 9 | 47* | 0
N#Cc1nc(Cc2cccc3ccccc23)oc1N1CCCCC1 | -5 | -3 | -3 | -6 | 36* | 0
Oc1ccc(/C=N/Nc2cc(N3CCOCC3)nc(N3CCOCC3)n2)cc1 | 15 | . | -4 | -5 | . | 0
Clc1cccc(-c2ccc(/C=N/n3cnnc3)o2)c1 | . | -1 | . | 6 | -2 | -1
O=C(NCc1ccccc1)c1sc(=S)n2c1[nH]c(=O)c1ccccc12 | 5 | 4 | -5 | 7 | 47* | -2
